# Screening results from PubChem BioAssay.
# This is a sample that favours compounds with a hit; in the whole collection about 4.7% have one here.
# D1 antag = human D1 dopamine receptor antagonism. P21728. HEK293 TREx D1 cells, calcium flux, dopamine EC80; active compounds read low. activity change, negative = inhibition, % at 10 µM. 3.2% of 360,000 active; in the data active = activity change below about -30%
#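 Cells carrying a force-coupled, tetracycline-inducible human D1 receptor report calcium flux. Each well gets a 10 s baseline, compound with 180 s monitoring, then an EC80 dopamine stimulus with a second 180 s kinetic read.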
# D1 ag = activates the human D1 dopamine receptor; P21728; 1% of 360,000 active; HEK293 T-REx D1 cells, calcium flux, agonist mode; activation, % at 2 µM; AID 504660
#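 Inducible HEK293 T-REx D1 cells, force-coupled to calcium signalling, were plated at 4000 cells/well with tetracycline and held overnight at 30 C. After no-wash calcium dye loading, compound-evoked calcium rise over 180 s flagged agonists.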
# D1 potentiator = human D1 dopamine receptor positive modulation | P21728 | HEK293 TREx D1 cells, calcium flux, dopamine EC20 potentiation | potentiation, % at 10 µM | 0.036% of 360,000 active | AID 504651; in the data active = potentiation above about 30%
# TRHR enhancer-1 = TRH receptor (human) allosteric enhancement. P34981. 0.66% of 360,000 active. AID 493056. enhancement, % at 2 µM. TRHR cells, fluo-8 calcium fluorescence, EC20 TRH enhancement; in the data active = enhancement above about 30%
# Target sequence (P34981 whole entry, looked up): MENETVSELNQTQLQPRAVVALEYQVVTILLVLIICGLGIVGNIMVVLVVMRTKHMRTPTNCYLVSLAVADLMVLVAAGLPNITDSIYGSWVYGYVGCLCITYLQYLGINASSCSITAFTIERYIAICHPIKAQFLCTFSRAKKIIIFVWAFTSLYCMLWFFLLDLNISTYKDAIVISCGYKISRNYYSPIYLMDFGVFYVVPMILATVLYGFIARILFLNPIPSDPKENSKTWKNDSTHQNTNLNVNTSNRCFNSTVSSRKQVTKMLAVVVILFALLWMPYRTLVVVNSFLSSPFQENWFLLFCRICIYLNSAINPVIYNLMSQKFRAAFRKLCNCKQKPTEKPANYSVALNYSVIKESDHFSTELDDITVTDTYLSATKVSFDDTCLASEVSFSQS
#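 Enhancer read-out: after compound pinning and an initial kinetic agonist-mode read, an EC20 of TRH (10 nM final) was injected and fluo-8 calcium signal (Ex 480/Em 530) followed at 1 s/cycle for 100 cycles in TRHR-expressing cells.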
# TRHR agonist-1 = activates the human TRH receptor; P34981; TRHR cells, calcium flux fluo-8, FDSS agonist mode; activation, % at 2 µM; 0.18% of 360,000 active; AID 493084
#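 TRHR-expressing cells, plated overnight in medium with 10% serum, were loaded with fluo-8 calcium dye at room temperature. After a 10 s baseline, library compound was pin-added and calcium release was recorded kinetically (ex 480/em 530) as agonist response.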
# TRHR enhancer-2 = confirmation of human TRH receptor allosteric enhancers; shares compounds with TRHR enhancer-1; TRH receptor cell assay, enhancer confirmation qHTS; activity change, negative = inhibition, % at 46.1 µM; 970 tested, under 10 active; AID 493076; active = well fitted curve in the direction sought with a large enough effect; inconclusive = small, poorly fitted or top-dose-only effect, or another doubt; inactive = no such curve, though single readings can be large; an effect the other way counts as inactive or inconclusive;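 also: compound effect scored on response to added TRH at EC20 of 10 nM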
# TRHR agonist-2 = confirmation of human TRH receptor agonists; shares compounds with TRHR enhancer-1; TRHR-expressing cells, agonist activation read-out; Potency, µM (series often up to 46.1 µM), most hits filed as activators; 8% of 970 active; active = well fitted curve in the direction sought with a large enough effect; inconclusive = small, poorly fitted or top-dose-only effect, or another doubt; inactive = no such curve, though single readings can be large; an effect the other way counts as inactive or inconclusive; also: nearly all actives have a fitted effect of over 75% in size
# Hits are given with their value; n = inactive; u = inconclusive; x = no result shown; ! = a repeat was not active. Rule as the data show it, unless noted: active = activation above about 30%; inactive = the rest.
SMILES,D1 antag,D1 ag,D1 potentiator,TRHR enhancer-1,TRHR agonist-1,TRHR enhancer-2,TRHR agonist-2
CCc1ccc2occ(CC(=O)Nc3ccc(C)c(C)c3)c2c1,n,n,n,63,n,n,n
COc1nc(N)nc(CC(=O)C2CC2)n1,n,n,n,62,n,n,n
COc1ccc(OC)c(S(=O)(=O)NCc2cn3c(C)csc3n2)c1,n,n,n,n,n,x,x
CCCOc1ccc(OC(=O)c2c(-c3ccccc3Cl)noc2C)cc1,n,n,n,n,n,x,x
COc1ccc(Oc2nccc(OC)c2C#N)cc1,n,n,n,43,n,n,n
O=C(O)c1ccc(CSc2nnc(-c3ccccc3Cl)n2-c2ccccc2)cc1,n,n,n,50.7,n,n,n
Oc1ccc2ccccc2c1/C=N/Nc1nnc(-c2ncc[nH]2)c2ccccc12,n,36.2,n,n,45.6,u,23.1µM
N#Cc1c(Cl)cccc1Oc1ccc([S+](=O)([O-])N2CCN([S+](=O)([O-])c3c(F)cccc3F)CC2)cc1,n,n,n,n,n,x,x
CCCN(CC1CC1)C(=O)COC(=O)c1ccc(CNS(=O)(=O)c2ccc(F)c(Cl)c2)cc1,n,n,n,n,n,x,x
CCN(CC)CCNC(=O)C(=O)NCC(c1ccc2c(c1)OCO2)N1CCOCC1 (stereo not given),n,n,n,n,n,x,x
COc1ccc2[nH]c(O)c(N=NC(=N)N)c2c1,n,n,n,61.8,n,n,n
COC(=O)C1=C(C(=O)c2ccccc2)C(c2ccccc2)n2nnnc2N1 (stereo not given),n,n,n,62.2,n,n,n
CC(CCc1ccccc1)NC(=O)Cn1cccc1C(=O)c1ccccc1 (stereo not given),n,n,n,46,n,u,n
CCN1C(=O)c2cccc3c(S(=O)(=O)Nc4ccccc4OC)ccc1c23,n,n,n,n,55.6,n,u
Cc1ccc(Oc2c(C(F)(F)F)oc3cc(OCC(=O)NC4CCCCC4)ccc3c2=O)cc1,n,n,n,n,n,x,x
Cc1ccc(NC(=O)CSCC(=O)NCc2ccco2)cc1,n,n,n,45.9,n,n,n
CC(C)c1ccc(S(=O)(=O)c2cnc(SCC(=O)Nc3cccc(C(F)(F)F)c3)nc2N)cc1,n,n,n,n,n,x,x
COC(=O)c1ccccc1NC(=O)CCCn1nc([N+](=O)[O-])c(Br)c1C,n,n,n,n,n,n,n
CCn1cnc2c(Nc3ccc(CCC(=O)N=C(N)N)cc3)nc(C#N)nc21,n,n,n,n,n,x,x
Cc1ccc(-n2c(=O)c3cccnc3n2CC(=O)Nc2ccc(Br)cc2)cc1C,n,n,n,n,n,x,x
O=C(CSc1nc(-c2ccccc2)c(-c2ccccc2)o1)Nc1nncs1,n,n,n,n,n,x,x
Cc1ccc(C(=O)/C=C/c2cn(CC(O)CN3CCOCC3)c3ccccc23)cc1 (stereo not given),n,n,n,n,n,x,x
COc1ccc(CNCc2ccccc2C(F)(F)F)cc1,n,n,n,n,n,x,x
COc1cc(/C=C2\SC(=N)N(c3ccc4c(c3)OCO4)C2=O)cc(OC)c1O,n,n,n,n,44.6,n,u
O=C(Cc1cccs1)N1CCN(S(=O)(=O)c2ccccc2)CC1,n,n,n,n,n,x,x
SMILES,D1 antag,D1 ag,D1 potentiator,TRHR enhancer-1,TRHR agonist-1,TRHR enhancer-2,TRHR agonist-2
N#Cc1ccsc1NC(=O)CSc1ncn[nH]1,n,n,n,n,n,x,x
CCOc1ccc(-c2cnc(NCc3cccc(Cl)c3)n2C)cc1,n,n,n,n,n,x,x
O=S(=O)(c1cccc(S(=O)(=O)N2CCC(N3CCCCC3)CC2)c1)N1CCOCC1,n,n,n,49.1,n,n,n
CCOc1ccc(CCNCc2c(C(=O)O)c(C)n(Cc3ccccc3F)c2C)cc1,n,n,n,n,n,x,x
NS(=O)(=O)c1ccc(N=Nc2ccc(O)c3ncccc23)cc1,n,n,n,n,n,x,x
O=C(O)CCCCNCc1ccccc1,n,n,n,n,n,x,x
CCC(C(=O)N1CC2(C)CC1CC(C)(C)C2)N1C(=O)c2ccccc2C1=O (stereo not given),n,n,n,n,n,x,x
CS(=O)(=O)c1cccc(-c2csc(N3CCC(C(N)=O)CC3)n2)c1,n,n,n,47.6!,n,n,n
O=C(Nc1ccc(S(=O)(=O)Nc2nccc(C3Cc4ccccc4C(=O)O3)n2)cc1)c1ccccc1 (stereo not given),n,n,n,42.8,n,n,n
COCCNC(=O)CSc1nc(-c2ccccc2C)nc2c1c(=O)n(C)c(=O)n2C,n,n,n,n,n,x,x
CCOC(=O)C1CCN(Cc2cn3c(-c4ccc(OC)cc4)nnc3s2)CC1,n,n,n,n,n,x,x
O=C(Cn1cnc2ccc(Cl)cc2c1=O)NC1CCS(=O)(=O)C1 (stereo not given),n,n,n,n,n,x,x
Cc1cc(C(=O)COC(=O)c2ccc(N)c([N+](=O)[O-])c2)c(C)n1-c1ccc2c(c1)OCO2,n,n,n,n,n,x,x
Cc1ccc2nc(-c3ccc(NC(=O)COC(=O)c4cncc(Br)c4)cc3)sc2c1,n,n,n,43.7,n,n,n
CCOC(=O)c1cc([N+](=O)[O-])sc1NC(=O)c1ccc(S(=O)(=O)N2CC3(C)CC2CC(C)(C)C3)cc1 (stereo not given),n,n,n,n,37,n,u
Cc1cc(C(=O)COC(=O)c2cc(O)c3ccccc3c2O)c(C)n1CC1CCCO1 (stereo not given),n,n,n,46.7,n,n,n
Brc1ccc(/C=N/Nc2ccc3ccccc3n2)cc1,n,n,n,50.6,n,n,n
CCOC(=O)C(NC(=O)CCl)(Nc1sc(C)c(CC)c1C#N)C(F)(F)F (stereo not given),n,n,n,n,n,x,x
COc1ccc(C(C)(C)C)cc1NC(=O)c1ccc[n+]([O-])c1,n,n,n,53,n,n,n
CCOC(=O)C1CCN(S(=O)(=O)c2cc(-c3cc(C)no3)ccc2OC)CC1,n,n,n,n,n,x,x
COCCNC(=O)CS(=O)Cc1nc(-c2ccc(Cl)cc2)oc1C (stereo not given),n,n,n,n,n,x,x
Cc1ccccc1-c1ccnc2c(-c3ccc(F)cc3)c(C)nn12,n,n,n,n,n,x,x
COc1ccccc1NC(=O)C(C)OC(=O)CCC1CCCCC1 (stereo not given),n,n,n,n,n,x,x
Cc1cc(NC(=O)Nc2ccc(Cl)cc2)n(C(C)(C)C)n1,n,n,n,n,n,x,x
CC1CCCN(C(=O)Cn2nnc(-c3ccc(S(C)(=O)=O)cc3)n2)C1 (stereo not given),n,n,n,41.0,n,n,n
SMILES,D1 antag,D1 ag,D1 potentiator,TRHR enhancer-1,TRHR agonist-1,TRHR enhancer-2,TRHR agonist-2
Cc1ccc(C)c2sc(N3CCN(C(=O)c4ccc([N+](=O)[O-])o4)CC3)nc12,n,n,n,n,n,x,x
Cc1ccc(NC(=O)NN2CCN(C)CC2)cc1C,n,n,n,41,n,n,n
COc1ccccc1N1CCN(C(=O)CCc2c(C)nn(-c3ccc(N4CCCC4)nn3)c2C)CC1,n,n,n,n,n,x,x
CS(=O)(=O)Nc1ccc(C(=O)Nc2ccc3c(c2)OCO3)cc1,n,n,n,46.5,n,n,n
CCN(CC)c1nc2c(s1)C(=O)NCCC2,n,n,n,50.7,n,n,n
CC1=CC(=C(C#N)c2nc3ccccc3s2)C=C(C)N1CC1CCCO1 (stereo not given),n,42.6,n,n,38.8,u,18.4µM
